Reference: PubChem BioAssay (NCATS)
Results filed as inconclusive are left out. A call without a number means that no potency is given here. Activity calls are given as the source filed them. Calls follow the shape of the dose curve; as a rule, active = well fitted curve in the direction sought with a large enough effect; inconclusive = small, poorly fitted or top-dose-only effect, or another doubt; inactive = no such curve, though single readings can be large; an effect the other way counts as inactive or inconclusive.

Assay: qHTS of pediatric cancer cell lines to identify multiple opportunities for drug repurposing: Primary screen for control Hh wild type fibroblast cells (AID 1347106);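 also: a drop in luminescence marks cytotoxicity and a rise apparent proliferation; nearly all actives have a fitted effect of over 55% in size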
Details: Hh wild-type fibroblast viability, CellTiter-Glo luminescence, 48 h; series mostly up to 46 µM
Method in brief: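 Cells (500-1,000/well) in growth media were settled 5 h at 37 degrees C, then given compounds for 48 h. Viability was read as CellTiter-Glo luminescence. Primary runs used MIPE at 11 points (0.78 nM-46 µM) and NPC at 8 points (0.59 nM-46 µM); follow-ups used 11 points.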

Question: With `COCCCCC(=NOCCN)c1ccc(C(F)(F)F)cc1` as the molecule, how does the Potency read?
Answer: The Potency was “inactive”.

Question: With `Cc1ccc(Nc2cc(-c3cccc(N4C(=O)c5ccccc5C4=O)c3)ncn2)cc1NS(C)(=O)=O` as the molecule, how does the Potency read?
Answer: The Potency was “inactive”.

Question: For `C[C@]12CC[C@@H]3c4ccc(O)cc4CC[C@H]3[C@H]1C[C@@H](O)[C@H]2O`, which Potency is on record?
Answer: Its Potency is “inactive”.

Question: With `CC1(C)O[C@H]2C[C@@H]3[C@H]4CCC5=CC(=O)C=C[C@]5(C)[C@@]4(F)[C@@H](O)C[C@]3(C)[C@]2(C(=O)CO)O1` as the molecule, how does the Potency read?
Answer: Its Potency is “inactive”.

Question: With `O=C(CCN1CCN(C(=O)OCc2cc(Cl)cc(Cl)c2)CC1)c1ccc2[nH]c(=O)oc2c1` as the molecule, how does the Potency read?
Answer: The Potency was “inactive”.

Question: Which Potency does the source give for `CC(C)[C@H](CO)Nc1nc(Nc2ccc(C(=O)O)c(Cl)c2)c2ncn(C(C)C)c2n1` here?
Answer: Its Potency is “inactive”.

Question: With `NC(=O)NN=Cc1ccc([N+](=O)[O-])o1` as the molecule, how does the Potency read?
Answer: The Potency was “inactive”.

Question: For `O=C1NC(=O)C(=Cc2ccc3c(c2)OC(F)(F)O3)S1`, which Potency is on record?
Answer: The Potency was “inactive”.

Question: For `CCOc1ccc(Nc2nc(-c3c(C)nc4ccccn34)cs2)cc1`, which Potency is on record?
Answer: The Potency was “inactive”.

Question: For `C[C@H](NC(=O)C(=O)Nc1ccccc1C(C)(C)C)C(=O)N[C@@H](CC(=O)O)C(=O)COc1c(F)c(F)cc(F)c1F`, which Potency is on record?
Answer: Its Potency is “inactive”.

Question: With `CC1(C)S[C@H]2[C@H](NC(=O)[C@@H](N)c3ccc(O)cc3)C(=O)N2[C@@H]1C(=O)O` as the molecule, how does the Potency read?
Answer: Its Potency is “inactive”.

Question: With `Cc1[nH]c(C=C2C(=O)Nc3ccc(S(=O)(=O)Cc4c(Cl)cccc4Cl)cc32)c(C)c1C(=O)N1CCC[C@H]1CN1CCCC1` as the molecule, how does the Potency read?
Answer: The Potency was “inactive”.

Question: With `CN(C[C@@H]1COCCO1)S(=O)(=O)Nc1ccc2ccc3ncc(-c4cnn(C)c4)cc3c(=O)c2c1` as the molecule, how does the Potency read?
Answer: Its Potency is “inactive”.

Question: For `C=CCc1ccc(O)c(-c2ccc(O)c(CC=C)c2)c1`, which Potency is on record?
Answer: The Potency was “inactive”.

Question: Which Potency does the source give for `O=C(NOCC(O)CO)c1cc(Br)c(F)c(F)c1Nc1ccc(I)cc1F` (stereo not given) here?
Answer: The Potency was “inactive”.

Question: Which Potency does the source give for `CCOC(CN1C(=O)[C@](CC(=O)Nc2ccc(C)cc2)(NC(=O)Nc2ccc(C)cc2)c2ccccc21)OCC` here?
Answer: Its Potency is “inactive”.

Question: For `O=C(O)C=Cc1ccc(O)c(O)c1`, which Potency is on record?
Answer: The Potency was “inactive”.

Question: With `O=C1C[C@@H](c2ccc(O)cc2)Oc2cc(O)cc(O)c21` as the molecule, how does the Potency read?
Answer: Its Potency is “inactive”.

Question: Which Potency does the source give for `CO[C@H]1C[C@@H]2CC[C@@H](C)[C@@](O)(O2)C(=O)C(=O)N2CCCC[C@@H]2C(=O)O[C@H]([C@H](C)C[C@@H]2CC[C@H](OC(=O)C(C)(CO)CO)[C@H](OC)C2)CC(=O)[C@H](C)C=C(C)[C@@H](O)[C@@H](OC)C(=O)[C@H](C)C[C@H](C)C=CC=CC=C1C` here?
Answer: Its Potency is “inactive”.

Question: Which Potency does the source give for `CS(=O)(=O)N(Cc1ccco1)CC(O)Cn1c2ccccc2c2ccccc21` (stereo not given) here?
Answer: Its Potency is “inactive”.

Question: Which Potency does the source give for `O=C(N[C@@H](c1ccccc1)[C@@H]1CCCCN1)c1cccc(C(F)(F)F)c1Cl` here?
Answer: The Potency was “inactive”.

Question: For `NC(=O)[C@@H](CCC(F)(F)F)N(Cc1ccc(-c2ncon2)cc1F)S(=O)(=O)c1ccc(Cl)cc1`, which Potency is on record?
Answer: Its Potency is “inactive”.

Question: Which Potency does the source give for `Cc1cccc(Nc2nc(-c3ccncc3)cs2)c1` here?
Answer: Its Potency is “inactive”.

Question: Which Potency does the source give for `O=C1NC(=O)C(=Cc2ccc(-c3ccc(F)cc3)o2)S1` here?
Answer: The Potency was “inactive”.

Question: For `O=C(Nc1ccccc1Br)N[C@@H]1CCN(c2ccc(C(F)(F)F)cn2)C1`, which Potency is on record?
Answer: Its Potency is “inactive”.

Assay: qHTS of pediatric cancer cell lines to identify multiple opportunities for drug repurposing: Primary screen for Rh30 cells (AID 1347107); also: nearly all actives have a fitted effect of over 75% in size; also: potency is read from the fitted curve at half-maximal effect
Details: Rh30 rhabdomyosarcoma viability, CellTiter-Glo luminescence, 48 h; series mostly up to 46 µM
Method in brief: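 Cells (500-1,000/well) rested 5 h, then received compounds for 48 h; metabolically active cells were measured by CellTiter-Glo luminescence. Final concentrations spanned up to 46 µM (MIPE, 11-point) or 0.59 nM-46 µM (NPC, 8-point) in primary screens, 11-point in follow-ups.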

Question: With `COCCCCC(=NOCCN)c1ccc(C(F)(F)F)cc1` as the molecule, how does the Potency read?
Answer: The Potency was 23.5 µM (active).

Question: Which Potency does the source give for `CN(C)Cc1ccc(-c2nc3cccc4c3n2CCNC4=O)cc1` here?
Answer: The Potency was “inactive”.

Question: For `C[C@]12CC[C@@H]3c4ccc(O)cc4CC[C@H]3[C@H]1C[C@@H](O)[C@H]2O`, which Potency is on record?
Answer: Its Potency is “inactive”.

Question: With `CC1(C)O[C@H]2C[C@@H]3[C@H]4CCC5=CC(=O)C=C[C@]5(C)[C@@]4(F)[C@@H](O)C[C@]3(C)[C@]2(C(=O)CO)O1` as the molecule, how does the Potency read?
Answer: Its Potency is “inactive”.

Question: Which Potency does the source give for `O=C(CCN1CCN(C(=O)OCc2cc(Cl)cc(Cl)c2)CC1)c1ccc2[nH]c(=O)oc2c1` here?
Answer: Its Potency is “inactive”.

Question: With `CC(C)[C@H](CO)Nc1nc(Nc2ccc(C(=O)O)c(Cl)c2)c2ncn(C(C)C)c2n1` as the molecule, how does the Potency read?
Answer: Its Potency is “inactive”.

Question: With `NC(=O)NN=Cc1ccc([N+](=O)[O-])o1` as the molecule, how does the Potency read?
Answer: Its Potency is “inactive”.

Question: With `Cc1ccc(C(C)(O)c2nc3ccccc3s2)c(C)c1` (stereo not given) as the molecule, how does the Potency read?
Answer: Its Potency is “inactive”.

Question: For `CCOc1ccc(Nc2nc(-c3c(C)nc4ccccn34)cs2)cc1`, which Potency is on record?
Answer: The Potency was “inactive”.

Question: With `C[C@H](NC(=O)C(=O)Nc1ccccc1C(C)(C)C)C(=O)N[C@@H](CC(=O)O)C(=O)COc1c(F)c(F)cc(F)c1F` as the molecule, how does the Potency read?
Answer: Its Potency is “inactive”.

Question: For `O=C(Nc1ccccc1-c1cn2c(CN3CCNCC3)csc2n1)c1cnc2ccccc2n1`, which Potency is on record?
Answer: The Potency was 23.5 µM (active).

Question: For `CC(C)C[C@H](CC(=O)O)C(=O)N[C@@H](Cc1c[nH]c2ccccc12)C(=O)N[C@@H](C)c1ccccc1`, which Potency is on record?
Answer: Its Potency is “inactive”.

Question: For `CN(C[C@@H]1COCCO1)S(=O)(=O)Nc1ccc2ccc3ncc(-c4cnn(C)c4)cc3c(=O)c2c1`, which Potency is on record?
Answer: Its Potency is “inactive”.

Question: For `N[C@@]1(C(=O)O)CS(=O)(=O)[C@H]2[C@H](C(=O)O)[C@H]21`, which Potency is on record?
Answer: The Potency was “inactive”.

Question: With `CCOC(CN1C(=O)[C@](CC(=O)Nc2ccc(C)cc2)(NC(=O)Nc2ccc(C)cc2)c2ccccc21)OCC` as the molecule, how does the Potency read?
Answer: The Potency was “inactive”.

Question: For `O=C(O)C=Cc1ccc(O)c(O)c1`, which Potency is on record?
Answer: The Potency was 23.5 µM (active).

Question: For `O=C1C[C@@H](c2ccc(O)cc2)Oc2cc(O)cc(O)c21`, which Potency is on record?
Answer: Its Potency is “inactive”.

Question: For `O=C(N[C@@H](c1ccccc1)[C@@H]1CCCCN1)c1cccc(C(F)(F)F)c1Cl`, which Potency is on record?
Answer: The Potency was “inactive”.

Question: For `Cc1cccc(Nc2nc(-c3ccncc3)cs2)c1`, which Potency is on record?
Answer: The Potency was “inactive”.

Question: For `O=C(O)CCc1nc(-c2ccccc2)c(-c2ccccc2)o1`, which Potency is on record?
Answer: The Potency was “inactive”.
